{"source": "the supplement of paper PMC11417369", "note": "Whole data set: some 25,000 sequences, median “ln(normalized median fluorescence intensity)” near 6.7, cut for the highest 2% near 10. The full list was thinned out, with the highest values kept by preference.", "data": [{"tested_on": "PfHDP1 homeodomain (GST-tagged)", "test": "gcPBM binding intensity (ln(normalized median fluorescence intensity)); higher = stronger DNA binding", "procedure,_shortened": "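DNA-binding domains from P. falciparum, fused to GST and produced in E. coli, were put on an Agilent 4 × 180k double-stranded probe array for 1 h in 1× PBS holding 1% milk, 0.2 mg/ml BSA, 0.5% salmon testes DNA and 0.03% Triton X-100. Probes were primer-extended, 36 bp long and drawn from intergenic genomic regions, with negative controls included. After Alexa488 anti-GST antibody detection and a 488 nm scan, binding intensity was set as the highest Masliner-normalised natural-log median intensity across replicate spots of either probe orientation.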", "values": [{"sequence": "AATATATCTTATTTAACACACACAAAGAAAATAGAA [CACACA_site9242]", "gcPBM binding intensity (ln)": 7.34}, {"sequence": "TTTAAAAATAAAAGTACACACATAAACATATTGCAC [CACACA_site6784]", "gcPBM binding intensity (ln)": 7.47}, {"sequence": "TTGTGGATTTTGTGCGCACACACATGCAAAAAGAAA [CACACA_site1147]", "gcPBM binding intensity (ln)": 9.58}, {"sequence": "CCACGTATACGATGCACACGTATGCTTTATATATAG [CACACA_site4108]", "gcPBM binding intensity (ln)": 8.58}, {"sequence": "TATATATTTCAATAATGTACATATAATATATATATT [XGTACX_site4124]", "gcPBM binding intensity (ln)": 6.6}, {"sequence": "TAAGAAATAAATAGTACACACATAGACACCCACCGA [CACACA_site1516]", "gcPBM binding intensity (ln)": 7.1}, {"sequence": "TTTCTATAATATATATGTACATATATAATATGTCGT [XGTACX_site3676]", "gcPBM binding intensity (ln)": 6.58}, {"sequence": "TCTTTCTAAAGATGTAGTACAAAATAAATATAATAT [XGTACX_site6564]", "gcPBM binding intensity (ln)": 6.87}, {"sequence": "AAATAAAAGGTTGAGAGTACATTTTTGTGTATGTAT [XGTACX_site5547]", "gcPBM binding intensity (ln)": 6.49}, {"sequence": "ATATTTTATGTAAAGGTGCAAAACAACATTAAAAAA", "gcPBM binding intensity (ln)": 9.97}, {"sequence": "AATACAAAAAAAGGTACACACATAATATATTTATTA [CACACA_site2628]", "gcPBM binding intensity (ln)": 6.46}, {"sequence": "TTGTATTGTATATGCACACATAGAACACTTTTTTTT [CACACA_site4133]", "gcPBM binding intensity (ln)": 8.44}, {"sequence": "AATACAAACCAAAAAGTAAATACATCAACATGATCA [CACACA_negctrl_site140]", "gcPBM binding intensity (ln)": 6.26}, {"sequence": "ATGTGCACATGTAGAAGTACTTTTTCTTAAAATACT [XGTACX_site8341]", "gcPBM binding intensity (ln)": 10.9}, {"sequence": "ATAGAAGGCAACTTGGTGCACAAAAAAAAAAATAAT", "gcPBM binding intensity (ln)": 10.5}, {"sequence": "CATGTGCATATTAAATGTACATATATACATATATAC [XGTACX_site857]", "gcPBM binding intensity (ln)": 10.2}, {"sequence": "TTATAATAATTTTATGCACACAGAAAAATACAAGGT [CACACA_site9169]", "gcPBM binding intensity (ln)": 10.2}, {"sequence": "ATTGAAAAACCGTTTAGTACATATCATCACGTTTGT [XGTACX_site1295]", "gcPBM binding intensity (ln)": 6.04}, {"sequence": "ATTTTTCTAAAATACTGTACAAAGGTGCATAAAAAG [XGTACX_site4425]", "gcPBM binding intensity (ln)": 11.1}, {"sequence": "TTGCATTAATTTATGTGTACATATAAATTTTTATTT [XGTACX_site3060]", "gcPBM binding intensity (ln)": 6.94}, {"sequence": "TATAAAAATATATGCACACAAATAAAAAATTATATA [CACACA_site3629]", "gcPBM binding intensity (ln)": 9.87}, {"sequence": "TTTTTTTATCAATGTTGTACTTTTTTTTTTTTCCAT [XGTACX_site8864]", "gcPBM binding intensity (ln)": 6.18}, {"sequence": "AGCATTTTTCATTTTGCACACATGTTTTATGTGTAT [CACACA_site3454]", "gcPBM binding intensity (ln)": 10.5}, {"sequence": "ATCATTTTTAAAGGAACACACAAAAAAAATTAAAAT [CACACA_site4878]", "gcPBM binding intensity (ln)": 6.76}, {"sequence": "AAAGGAAAAAAAAGCACACACAATATTACTTGAAAT [CACACA_site2588]", "gcPBM binding intensity (ln)": 6.9}, {"sequence": "TACATAAACATTTATACACACATTATAAATACATAT [CACACA_site4386]", "gcPBM binding intensity (ln)": 6.74}, {"sequence": "TATAAAAATGTGTATGTACACACTTTATTTTTAATA [CACACA_site2532]", "gcPBM binding intensity (ln)": 6.38}, {"sequence": "ATTTACATTATATTGAATATGCCATATTATATTATT [CACACA_negctrl_site811]", "gcPBM binding intensity (ln)": 6.59}, {"sequence": "ATATATATATATAATGCACACATTATGAATTATGTA [CACACA_site3384]", "gcPBM binding intensity (ln)": 10.8}, {"sequence": "AAAAGGAACGGACACACACACATATATATATATATA [CACACA_site5894]", "gcPBM binding intensity (ln)": 9.45}, {"sequence": "AATCTAATTAAAATCACACATATATTCGTCGTAATA [CACACA_site5855]", "gcPBM binding intensity (ln)": 6.05}, {"sequence": "AATATACGAAATTGTGCACACATATATTTATGTATG [CACACA_site1510]", "gcPBM binding intensity (ln)": 10.8}, {"sequence": "TATATATTTATTAAATGTACATAACAAAAATGGTAT [XGTACX_site3577]", "gcPBM binding intensity (ln)": 7.05}, {"sequence": "ACATATAAATGATATGTACACACATTTATATATATA [CACACA_site9152]", "gcPBM binding intensity (ln)": 7.4}, {"sequence": "AAAAATATAAAAATAGCACACATATATACATATATA [CACACA_site7901]", "gcPBM binding intensity (ln)": 6.67}, {"sequence": "TATTTTTGTATATATTTATTCTTATTTTACAGGAAA [TGCATGCA_negctrl_site472]", "gcPBM binding intensity (ln)": 6.22}, {"sequence": "TATACCAGTTTTAAAAGTACTTGTGCATAAAAAATA [XGTACX_site4794]", "gcPBM binding intensity (ln)": 11}, {"sequence": "ACATATGAAAAATATGCATGCAAATATTATTTAACA [TGCATGCA_site802]", "gcPBM binding intensity (ln)": 7.03}, {"sequence": "ATATATATATTTATATGTACATAATATAAAATTTCT [XGTACX_site3720]", "gcPBM binding intensity (ln)": 7.7}, {"sequence": "TTGTACAAAAATAATGCACACTATATCAAGTTTTTT [CACACA_site5898]", "gcPBM binding intensity (ln)": 10.3}, {"sequence": "CACTTCATAAAAATTGCACACATATAATAATGTACA [CACACA_site8692]", "gcPBM binding intensity (ln)": 10.1}, {"sequence": "GTATGGCGTATCATATGTACTAAAAAAAAATAAAAA [XGTACX_site5101]", "gcPBM binding intensity (ln)": 6.49}, {"sequence": "AAAAAAAAAAAAAGGTGTACATGCAAAATAAATTCT [XGTACX_site4592]", "gcPBM binding intensity (ln)": 6.48}, {"sequence": "TTATATGCATAAAAAGGTACACATATATAAATAAAT [XGTACX_site6894]", "gcPBM binding intensity (ln)": 6.68}, {"sequence": "AATGCTATCATTAATGCACACATTTAAAATTAATAT [CACACA_site3548]", "gcPBM binding intensity (ln)": 10}, {"sequence": "TAAAAATTGCACAGAAGTACAGTATAAATATATATA [XGTACX_site3421]", "gcPBM binding intensity (ln)": 10.2}, {"sequence": "TTATTTTAAATTAACACATGCATAATATATGTATAT [TGCATGCA_site597]", "gcPBM binding intensity (ln)": 6.31}, {"sequence": "TTATAAAATGGGCAAACACACACAAAAAAAAGATAT [CACACA_site8476]", "gcPBM binding intensity (ln)": 7.42}, {"sequence": "TTATATTTTACAAATGCACACATAATTTTTTTTTTT [CACACA_site8890]", "gcPBM binding intensity (ln)": 9.76}, {"sequence": "CCTATTTATATATACACACACATATATAAATAAATA [CACACA_site2991]", "gcPBM binding intensity (ln)": 6.95}, {"sequence": "TTTATGTATTTTTATGCACACATGCGTGGCTTATAT [CACACA_site4374]", "gcPBM binding intensity (ln)": 10.4}, {"sequence": "ATTTATAAAATTAATGCACACATCAGCATTTATAAA [CACACA_site1025]", "gcPBM binding intensity (ln)": 10.6}, {"sequence": "AAAAGATATATTATATGTACTAATTATATGATAAAT [XGTACX_site4192]", "gcPBM binding intensity (ln)": 6.32}, {"sequence": "GTTTTATTTATTTCATGTACACAAAAAAGGTTTTAA [XGTACX_site6525]", "gcPBM binding intensity (ln)": 6.97}, {"sequence": "TCCTTATATTTGCACACACACACAAGAAAATGAAAA [CACACA_site6613]", "gcPBM binding intensity (ln)": 11}, {"sequence": "TCCGTATAATTTTGCACACGAATATAAATTTGATAA [CACACA_site136]", "gcPBM binding intensity (ln)": 10.9}, {"sequence": "ACACAAAACAAAAAGGTGCTGTATAAATGGGTGTAT [GTGCAC_site9905]", "gcPBM binding intensity (ln)": 7}, {"sequence": "TATATATGTATATGTGTGCACCTTATTTCTTTTATT [GTGCAC_site9513]", "gcPBM binding intensity (ln)": 9.55}, {"sequence": "CTCTTGTCATTTTGCACACACACATGTATAGGTTAT [CACACA_site3057]", "gcPBM binding intensity (ln)": 11.1}, {"sequence": "AATATTTTTTTTTAAACATGCATATTTGCATTACCC [TGCATGCA_site437]", "gcPBM binding intensity (ln)": 8.67}, {"sequence": "CCATTTGATAATAATGCACACCACATATATTTATAT [CACACA_site9002]", "gcPBM binding intensity (ln)": 10.1}, {"sequence": "TTAAGATATGTATATCGTACATGACATTAAAAATTT [XGTACX_site3352]", "gcPBM binding intensity (ln)": 6.02}, {"sequence": "TTGCAAATATATGGTTGTACTCAAAAAAAAAAAAAA [XGTACX_site6975]", "gcPBM binding intensity (ln)": 6.47}, {"sequence": "TTATAATATTAATGTGCACACAATTAAAATATTATA [CACACA_site2046]", "gcPBM binding intensity (ln)": 10.7}]}]}
